Test results as given in PubChem BioAssay AID743279 (National Center for Advancing Translational Sciences (NCATS), 2014).
The whole screen tested about 360,000 compounds, of which about 17,000 (4.7%) were called active. About 5% were inconclusive and are not listed. This is one part of a sample in which actives are shown more often than they occur. Values without a mark were called inactive. Cut-off read from the data, not from the text of the source: active = activity change below about -50%; inconclusive = mostly about -30% to -49%; inactive = weaker than that.

assay: qHTS for Inhibitors of Inflammasome Signaling: IL-1-beta AlphaLISA Primary Screen; details: THP-1 LPS/ATP IL-1B secretion, 16 h; at 57.5 µM, hits give low values
Text: Inflammasomes are a set of intracellular multi-protein complexes that enable autocatalytic activation of inflammatory caspases and drive the innate immune response to counter harmful agents. […] A qHTS assay, based on AlphaLISA technology, was developed to screen the Molecular Libraries Small Molecule Repository (MLSMR) to look for novel inflammasome inhibitors. The assay detects IL-1B using AlphaLISA anti-IL-1B acceptor and donor beads. A decreased emission signal, indicating reduced IL-1B secretion, is the desired outcome for this assay. NIH Chemical Genomics Center [NCGC] NIH Molecular Libraries Probe Centers Network [MLPCN] MLPCN Grant: MH095513 Assay Provider: Shyam Biswal Ph.D., Johns Hopkins University Immunity. 2012 Jul 27;37(1):85-95. PMID: 22819042 [2] Curr Pharm Des. 2012;18(16):2320-8. PMID: 22390695
Three microliters containing 3000 THP-1 cells were dispensed into the wells of solid, white, tissue culture treated Greiner 1,536-well plates. Library compounds and positive control, Glyburide, were pin-transferred (23 nL) by a Kalypsys pin-tool equipped with a 1,536-pin array, resulting in final compound concentration ranges of 2.5 nM to 57.5 uM. After 1 hr of cell culture incubation (37 °C, 5% CO2), 1 microL of 1 microg/mL lipopolysaccharide (250 ng/mL, final) and 5 mM ATP (1.25 mM, final) were added to stimulate the cells. After 16 hr of cell culture incubation with the compounds, 1.5 uL of anti-IL-1B acceptor beads (6 ug/mL, final) and biotinylated antibody (0.6 nM, final) were added to the plate, followed by a 1 hr incubation at ambient temperature. To detect the secreted IL-1B, 1.5 uL of AlphaLISA SA-Donor beads (24 ug/mL, final) were added, followed by 30 min of incubation in the dark at ambient temperature. The AlphaLISA signal was read by a PerkinElmer EnVision plate reader with an ultrasensitive luminescence detector and 1536 Plate HTS AlphaScreen aperture (excitation of 680nm and emission of 615nm).
% is set by controls: 0 for no effect and ±100 for the full control effect.

Row | Structure (SMILES) | activity change
1 | CC(=O)c1c(N2CCOCC2)nc(=S)n(-c2cc(C)ccc2C)c1C | -14.3%
2 | COc1ccc2oc(=O)cc(-c3cc4ccccc4o3)c2c1 | -52.1% (active)
3 | CCNC(=O)N(CC)C[C@H]1N[C@@](CC)(C(=O)OC)[C@H]2C(=O)N(Cc3ccccc3)C(=O)[C@@H]12 | 36%
4 | Nc1nnc(SCC(=O)Nc2ccc3nc(SCC(=O)Nc4ccccc4)sc3c2)s1 | -29.4%
5 | O=C(c1ccc(Cl)c([N+](=O)[O-])c1)N1CCN(c2ccccc2)CC1 | -26.9%
6 | Nc1nc2c(ncn2[C@@H]2O[C@H](CNS(=O)(=O)N3CCc4ccccc4C3)[C@@H](O)[C@H]2O)c(=O)[nH]1 | 0.653%
7 | COc1ccc(Cc2nnc(NC(=O)c3cc(OC)c(OC)c(OC)c3)s2)cc1OC | 64.7%
8 | NC(=S)NN=C1CCCC(C(F)(F)F)C1 (configuration not stated) | 4.88%
9 | COc1ccc(CC(NC(C)=O)C(=O)NC2CCN(C(=O)c3ccc(Cl)cc3)CC2)cc1 (configuration not stated) | 23.6%
10 | COC[C@@H]1NS(=O)(=O)c2ccc(Br)cc2O[C@H]1c1ccccc1 | 2.65%
11 | N#Cc1c(N)nc2c3c(sc(=N)c2c1N)NC(=O)CC3c1ccccc1Cl (configuration not stated) | 36.3%
12 | COc1ccc(C2(C)NC(=O)N(CC(=O)c3ccc4c(c3)OCO4)C2=O)cc1 (configuration not stated) | 6.28%
13 | Cc1onc(C(=O)Nc2ccc3c(c2)OCO3)c1[N+](=O)[O-] | -7.05%
14 | CC1(C(=O)NCc2ccc(F)c(F)c2)Cc2c(-c3ccc4c(c3)OCO4)ccnc2O1 (configuration not stated) | 46.6%
15 | CC(C)(CNCC(O)c1ccccc1)N1CCOCC1 (configuration not stated) | -7.93%
16 | Cn1c2c(c(=O)n(C)c1=O)C(c1cccc(F)c1)C(C#N)=C(N)O2 (configuration not stated) | 5.24%
17 | COC(=O)c1ccc2c(c1)S(=O)(=O)NC2C (configuration not stated) | 5.94%
18 | COC(=O)N/N=C/c1cn(CCCOc2ccc(C)cc2)c2ccccc12 | -91% (active)
19 | O=[N+]([O-])c1ccccc1Nc1ccc(O)cc1 | -11.5%

Row | Structure (SMILES) | activity change
20 | COc1ccc(CNC(=O)CCN2C(=O)c3ccccc3C2=O)cc1 | -9.34%
21 | c1ccc2cc3c(NCCN4CCOCC4)ccnc3cc2c1 | -83.2% (active)
22 | Cc1cccc(C)c1NC(=O)CNC(=O)c1ccc(N2CCOCC2)c([N+](=O)[O-])c1 | -0.22%
23 | Cc1ccc(N(C(=O)c2snc(C(N)=O)c2N)C(C(=O)NCC2CCCO2)c2c[nH]c3ccccc23)cc1 (configuration not stated) | -66.2% (active)
24 | CCn1nc(C(=O)NNC(=O)C2CSC3(C)CCC(=O)N23)c2ccccc2c1=O (configuration not stated) | 4.8%
25 | Cc1ccc(Nc2nc(CSc3nnc(-c4ccncc4)n3-c3ccccc3C)cs2)cc1 | -74.1% (active)
26 | O=C(NCCc1ccc(F)cc1)c1ccc(S(=O)(=O)N2CCCCC2)cc1 | 7.26%
27 | CC(=O)NCCc1ccc(S(=O)(=O)N(C)C2CCS(=O)(=O)C2)cc1 (configuration not stated) | 0%
28 | O=C(CC1NCCc2ccccc21)Nc1cccc(Cl)c1 (configuration not stated) | -29.8%
29 | CCN(CC)C(=O)c1sc2nc(-c3ccccc3)ccc2c1N | -57.4% (active)
30 | CC[C@]12c3[nH]c4ccc(OC)cc4c3CCN1C(=O)C(CC(=O)NCc1ccco1)C[C@@H]2C(=O)N1CCN(C(=O)C2CC2)CC1 (some centres not stated) | 16.2%
31 | O=[N+]([O-])c1ccc2[nH]c3c(c2c1)CCCC3O (configuration not stated) | -14.8%
32 | Cc1cc(N2CCCC2)ccc1NC(=O)COc1ccc(Cl)cc1 | 2.28%
33 | Nc1cccc(-c2cc(-c3ccccc3)nc(-c3cccc(N)c3)n2)c1 | -9.31%
34 | COC(=O)C[C@H]1C[C@@H]2c3cc(NC(=O)Nc4ccccc4)ccc3O[C@@H]2[C@@H](CO)O1 | 9.89%
35 | CC(=O)NC(c1ccccc1)c1nc(-c2cccc(C(C)C)c2)cs1 (configuration not stated) | -14.5%
36 | Cn1c(=O)c2c(nc(SCC(=O)Nc3ccccc3N3CCCCC3)n2C)n(C)c1=O | -57.3% (active)
37 | Cc1c(O)c(C)c2c(c1O)C(=O)C[C@@H](c1ccccc1)O2 | 40.2%
38 | COc1ccc(-c2cc3c(c4c2ccn4C)C2CCC3C2)cn1 (configuration not stated) | 0%

Row | Structure (SMILES) | activity change
39 | O=S(=O)(c1ccc(Cl)cc1)c1nc(-c2ccco2)oc1N1CCCCC1 | -10.9%
40 | CC(C)NC(=O)/C(C#N)=C\c1ccc(N(C)C)c(Br)c1 | -7.21%
41 | CCN(CC)C(=O)c1sc(NC(=O)c2ccco2)c(C#N)c1C | -26.1%
42 | COc1cccc(-c2cc3nc(NCc4ccccc4OC)n(C)c(=O)c3s2)c1 | 0.83%
43 | COc1ccc(NS(=O)(=O)c2ccc(F)cc2F)cn1 | 0.798%
44 | Cc1cccc(C(=O)N2CCc3c([nH]c4ccccc34)C2CC(C)C)n1 (configuration not stated) | 7.12%
45 | O=C(NCc1ccco1)c1cccc(-c2ccc3nncn3c2)c1 | 0%
46 | O=C(Nc1ccc2c(c1)OCCO2)C1c2ccccc2OCC(=O)N1Cc1ccccn1 (configuration not stated) | 18.3%
47 | O=C(CCc1ccc(O)cc1)NN=Cc1cc(Br)ccc1O | 137%
48 | CC1CCCC(C)N1C(=O)CN1CCN(c2nc(-c3ccc(F)cc3)cs2)CC1 (configuration not stated) | -52.3% (active)
49 | COc1cc(OC)c(C(=O)NC2CCCCCC2)cc1OC | -59.1% (active)
50 | Cc1ccccc1NC(=O)Cc1nc(COC(=O)CNC(=O)c2ccc(Cl)cc2Cl)cs1 | 11%
51 | COc1ccc(C(=O)N(C)Cc2ccc(OC)c(OC)c2OC)cc1S(=O)(=O)N1CCOCC1 | -8.15%
52 | Cc1cc(-c2n[nH]c(=S)n2/N=C/C(Br)=C/c2ccccc2)n[nH]1 | -103% (active)
53 | O=C1C(Cl)=C(Oc2ccccc2)C(=O)c2ccccc21 | -18%
54 | CCOC(=O)c1c(NC(=O)CCl)sc(C(=O)N(CC)CC)c1C | -99.1% (active)
55 | COc1cccc(/C=N/Nc2cc(C)nc(-c3ccccc3O)n2)c1O | -99.4% (active)
56 | O=C(/C=C/c1ccco1)NC(=S)Nc1ccccc1Br | -18.4%
57 | CCOc1ccc(CCN2C(=O)c3cccnc3C2=O)cc1OCC | -0.139%
